Source: PubChem BioAssay (NCI)
Compounds without any hit were thinned out: in the full panel of roughly 83,000, 20% have a hit.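 Values shown are percent growth following 48 h exposure of cells in 96-well plates to a single concentration of compound; below 10 was considered active.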 A number with no mark means an inactive call. Calls of active or inactive are those of the source.

The molecules below were run on RXF 393 renal (assay: NCI-60 one-dose screen, 48 h (100 = growth as untreated, 0 = no growth, -100 = all killed)). Details: 10 µM unless noted.
In the case of CC(=O)Nc1ccc2c(c1)c(NC(C)=O)nn2C(=O)Nc1ccc(Cc2ccccc2)cc1, the growth is reported as 92.6%.
With Cc1ccc2c(c1)O/C(=C\c1cccc(OCC(=O)c3ccccc3)c1)C2=O the growth was 80%.
For Nc1nc(SCc2ccccc2)c2ncn(C3CCCC3)c2n1, the growth was 99.5%.
With Cn1c2ccccc2c2c3c(c4c5ccccc5n(CCCCCC#N)c4c21)C(=O)N(O)C3=O the growth was -21.8% (active).
In the case of CCN(CC)Cc1cc(Nc2c3ccc(Cl)cc3nc3c(C)cccc23)ccc1O, the growth is reported as -74.3% (active).
CS(=O)(=O)c1ccc(-c2cnc3ccc(-c4cccc(S(C)(=O)=O)c4)nn23)cc1 was tested, and the growth was 9.52% (active).
For COc1ccc(CCN2CCCn3c2nc2ccccc2c3=O)cc1, the growth was -0.0509% (active).
With CC#CC#Cc1cccc(=O)o1 the growth was 47.3%.
In the case of c1ccc2c(Nc3cccc4ccccc34)cccc2c1, the growth is reported as 83.8%.
c1ccc(CSc2ncnc3nc[nH]c23)nc1 was tested, and the growth was 119%.
For O=C(O)c1cccnc1Br, the growth was 121%.
COc1ccc(-c2cc(-c3cccnc3)nc3sc4c(=O)n(-c5ccc(C)cc5)cnc4c23)cc1OC was tested, and the growth was 98.5%.
With CNC(=O)c1cc(Oc2ccc3nc(NC(=O)Nc4ccc(CN5CCOCC5)c(C(F)(F)F)c4)sc3c2)ccn1 the growth was 44.6%.
Molecule CCN(CC)CCCC(C)NCCCNc1cccc2cccnc12 (stereo unspecified) has a growth of 104%.
CCCCN(CCCC)Cc1c(C)[nH]c2cc(OC)ccc2c1=O showed a growth of 108%.
Molecule O=C1C[C@H](Sc2nc(-c3ccc(F)cc3)cc(C(F)(F)F)n2)[C@H]2CO[C@@H]1O2 has a growth of 96.6%.
